Assay outcomes (PubChem BioAssay)
Abeta yeast res: compounds reversing amyloid beta toxicity in yeast. yeast expressing A-beta42, growth rescue, OD600, 48 h; response scale: 0% DMSO, 100% iron-clioquinol control. Potency, µM (titrated, usually from 46.1 µM), most hits filed as activators. 410,000 compounds, 0.063% hits. AID 1347071; further: nearly all actives have a fitted effect of over 55% in size
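Yeast A-beta toxicity model in growth medium with pinned compounds, 48 h at 30 C; growth read as absorbance at 600 nm. Normalized to FeCl3/clioquinol equimolar mix (positive) and DMSO (negative).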
ClpP mod: qHTS Assay for Activators of ClpP. ATP-dependent Clp protease proteolytic subunit (Bacillus subtilis (strain 168)), P80244. purified B. subtilis ClpP, FRET peptide cleavage, 20 min. Potency, µM (highest dose often 57.5 µM), without a hit: top-dose activity change, negative = active. 340,000 compounds, 1.9% hits; active means well fitted falling curve with a large enough effect; inconclusive means small, poorly fitted or top-dose-only effect; inactive means no such curve, though single readings can be large or run the other way; further: the source files actives as falling curves though it sought activators and does not explain the sign; nearly all actives have a fitted effect of over 65% in size
Target sequence (P80244 whole entry, looked up): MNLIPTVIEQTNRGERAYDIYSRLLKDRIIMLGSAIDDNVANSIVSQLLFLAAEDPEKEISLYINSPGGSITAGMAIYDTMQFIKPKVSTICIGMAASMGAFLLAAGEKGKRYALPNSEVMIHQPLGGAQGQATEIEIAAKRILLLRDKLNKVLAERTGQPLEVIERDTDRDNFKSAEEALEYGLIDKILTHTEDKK
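Buffer: 100 mM Tris/HCl pH8, 100 mM KCl, 0.05% low protease BSA, 2.5% glycerol, 0.01% Tween-20. ClpP 10 microg/mL final; 20 min RT; delta FRET normalized to ADEP and DMSO controls.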
Mm-Cpn inhibitor: inhibitors of Methanococcus maripaludis chaperonin TRiC (MmCpn) | purified Mm-Cpn ATPase, ADP Transcreener TR-FRET | Potency, µM (doses to about 76.9 µM), for inactives: at the top dose activity, negative = inhibition, most hits filed as inhibitors | 330,000 compounds, 0.031% hits | AID 504842; further: on the % scale 0 is the no-effect control and ±100 the full control effect; nearly all actives have a fitted effect of over 80% in size
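Quantitative HTS used 25 nM Mm-CPN and 10 uM ATP in magnesium/KCl Tris buffer, pH 7.4, with 1 mM DTT. Hydrolysis ran 30 min at 37°C; ADP was read by HTRF.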
TDP43 rescue: TDP-43 toxicity inhibition in yeast | TDP-43 expressing yeast growth rescue, BacTiter-Glo, 24 h | Potency, µM (top dose mostly 46.1 µM), without a hit: at the highest dose growth rescue (activation), actives largely listed as activators | 410,000 compounds, 1.8% hits | AID 652104; further: % of control where 0% means no effect; nearly all actives have a fitted effect of over 50% in size
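Luminescence from BacTiter-Glo reports growth of TDP-43-expressing yeast after 24 hr at 30 deg C with compound. Cells were raffinose-pregrown to mid-log, then seeded in galactose medium at OD600=0.02.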
FUS suppressor: FUS proteinopathy suppression in yeast | S. cerevisiae FUS-expressing, growth rescue, OD600, 24 h | Potency, µM (series often up to 76.6 µM), most hits filed as activators | 390,000 compounds, 0.24% hits | AID 1347120;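 further: plate controls were DMSO vehicle for no effect and reference control for full effect; nearly all actives have a fitted effect of over 55% in size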
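Yeast FUS proteinopathy model; galactose-induced FUS (2%), starting OD 0.005. Cpds in dilution series, 24hr, 30C, 99% humidity. Abs 600 nm growth. Pos ctrl CP55940 (top 92uM final); neg ctrl DMSO.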
aSyn yeast inh: inhibitors of alpha-synuclein toxicity in yeast; Yeast expressing alpha-synuclein, growth rescue, BacTiter-Glo, 24 h; Potency, µM (doses to about 46.1 µM), for inactives: top-dose growth rescue (activation), actives largely listed as activators; 370,000 compounds, 0.14% hits; further: % of control where 0% means no effect; nearly all actives have a fitted effect of over 65% in size
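Screening used galactose-induced yeast with toxic alpha-synuclein levels, exposed to compound for 24 hr at 30 deg C. Cell growth, read with BacTiter-Glo luminescence, gave the measured signal.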
Numbers without * were called inactive; i = inactive; ? = inconclusive; / = not tested or not shown; [ ] = dose if it differs, or a comment. The list is not random: actives were taken first. Their share in the collection is about 3.6%. Unless noted, the call rests on the fitted dose curve; in most records, active means well fitted curve in the direction sought with a large enough effect; inconclusive means small, poorly fitted or top-dose-only effect, or another doubt; inactive means no such curve, though single readings can be large; an effect the other way counts as inactive or inconclusive. Potency means the concentration at half of the fitted maximal effect.

SMILES | Abeta yeast res | ClpP mod | Mm-Cpn inhibitor | TDP43 rescue | FUS suppressor | aSyn yeast inh
Cc1ccc(CCNC(=O)c2c[nH]c3ccc(S(=O)(=O)Nc4cccc(C(F)(F)F)c4)cc3c2=O)cc1 | i | -10.8% | / | -10.9% | i | /
Cc1ccccc1C(=O)OCc1cc(=O)n2nc(C(C)C)sc2n1 | i | 0.7% | / | ? | i | /
COC(=O)c1cc2c(C)nn(-c3ccccc3)c2s1 | i | 31.6µM* | -0.8% | 1.2% | i | ?
COC(=O)C[C@@H]1CC[C@H]2[C@@H](COc3ccc(NC(=O)c4ccc(C(F)(F)F)cc4)cc3C(=O)N2C)O1 | / | / | / | / | i | /
CC(C)C(=O)NC(c1ccco1)c1c(O)ccc2ccccc12 (stereo not drawn) | i | 22.4µM* | ? | -18.2% | i | 5.4%
CC(C)Cc1nc2oc3c(NCc4cccnc4)ncnc3c2c2c1CCC2 | i | 17.8µM* | -1.0% | 19.9% | i | /
COc1ccccc1NC(=O)c1cc2ccc3cccnc3c2[nH]1 | i | -2.2% | / | 14.1µM* | ? | /
CCC(C(=O)NCc1ccc2c(c1)CCN2C(=O)c1ccc(F)cc1)c1ccccc1 (stereo not drawn) | i | -2.2% | / | 19.0% | i | /
COc1ccc(-c2noc(CN(C(C)C)S(=O)(=O)c3ccc(Br)cc3)n2)cc1 | i | -1.4% | / | 12.2% | i | /
COC(=O)[C@]12C[C@H](CC(=O)NCc3ccccc3)C(=O)N(Cc3ccco3)C1=C[C@H](COCc1ccccc1)O[C@@H]2C | / | / | / | / | i | /
Cc1ccc(CNC(=O)CCSCc2cnn(-c3ccccc3)c2-n2cccc2)cc1 | i | -3.9% | / | 20µM* | i | /
CCOC(=O)c1c(NC(=O)COC(=O)CCOc2ccccc2C)sc(C(=O)NC)c1C | i | 20µM* | -8.6% | ? | i | 6.2%
O=C(NCCCN1CCN(c2ccc(F)cc2)CC1)c1sc2ncccc2c1-n1cccc1 | i | -2.4% | / | -1.9% | i | /
O=C(CCCc1nc(-c2ccc(Cl)cc2)no1)Nc1cccnc1 | i | -0.8% | -2.5% | 15.8µM* | i | ?
O=C1ON=C(c2ccccc2)/C1=C/c1ccc(O)c(O)c1 | i | -2.6% | -2.3% | ? | i | 5.01µM*
CC(=O)NC(c1ccco1)c1cc(Cl)c2ccc(N(C)C)nc2c1O (stereo not drawn) | / | / | -9.2% | / | / | /
O=C(Nc1ccc(Nc2ccccc2)cc1)C(Cl)(Cl)Cl | i | -0.8% | 2.0% | 35.5µM* | / | 1.3%
O=C(O/N=C\c1ccc(N2CCOCC2)c([N+](=O)[O-])c1)c1ccccc1Cl | i | 1.6% | 1.4% | 14.1µM* | / | 12.3%
COc1ccc2c(Sc3ccccc3)c(C(=O)NCC(C)c3ccccc3)[nH]c2c1 (stereo not drawn) | i | -9.1% | / | 21.1% | i | /
O=C(Oc1cc(Cl)ccc1Cl)c1ccc(N2CCOCC2)c([N+](=O)[O-])c1 | 5.62µM* | 5.2% | -1.6% | ? | i | 2.1%
C=CCn1c(CCC(=O)O)ccc1-c1ccccc1 | i | 28.2µM* | 3.0% | 10.1% | i | 1.7%
COc1ccc2oc(C(=O)OCC(=O)NC3(C#N)CCCC3)c(C)c2c1 | i | 25.1µM* | -3.5% | 12.1% | i | 4.6%
O=C(Nc1ccccc1C(=O)OCc1cc(=O)n2c3c(sc2n1)CCCC3)c1ccc(F)cc1 | i | -5.6% | / | -2.3% | i | /
CCOC(=O)Cc1csc(NC(=O)c2ccc(Br)cc2)n1 | i | 1.1% | -0.5% | 12.6µM* | i | -8.8%
CC(=NNC(=S)N1CCCCC1)c1cccc(C)n1 | i | 25.1µM* | / | -85.7% | / | -77.4%
SMILES | Abeta yeast res | ClpP mod | Mm-Cpn inhibitor | TDP43 rescue | FUS suppressor | aSyn yeast inh
O=C(c1cnc(N2CCN(c3ncccn3)CC2)c2ccccc12)N1CCN(c2ncccn2)CC1 | i | -6.9% | -2.0% | 12.1% | i | 13.4%
CCCCOc1ccc(CNC(=O)c2ccc(NC(=O)N3CCSc4ncccc43)cc2)cc1 | i | ? | / | 10.3% | i | /
Oc1cccc2c(NC(=S)Nc3ccc(SC(F)F)cc3)cccc12 | i | 4.4% | -1.6% | 11.2µM* | i | -21.0%
COc1ccc2oc(C(=O)OCC(=O)Nc3cc(S(=O)(=O)N4CCOCC4)ccc3C)c(C)c2c1 | i | / | -7.4% | -3.0% | i | -0.2%
COc1ccccc1S(=O)(=O)N1CCn2cccc2C1C (stereo not drawn) | i | 28.2µM* | -1.0% | 18.7% | i | 4.6%
CCc1nnc(NC(=O)CSc2nccn2Cc2ccc(C)cc2)s1 | i | 1.0% | / | 26.5%[9.22 µM] | i | /
CC1CCCC(NC(=O)COC(=O)CCC(=O)c2ccc(F)cc2)C1C (stereo not drawn) | i | 2.51µM* | 0.8% | 12.6% | / | 8.8%
Cc1cc(Br)c2c(c1)[C@](O)(c1cn(C)c3ccccc13)C(=O)N2C | ? | 0.4% | / | 22.4µM* | i | 0.0%
CCS(=O)(=O)c1oc(-c2ccc(F)cc2)nc1S(=O)(=O)c1ccccc1 | i | -15.1% | / | ? | i | /
O=C(CCSCc1ccc(Cl)cc1)NCc1ccc(F)cc1Cl | ? | -1.9% | / | ? | i | /
O=C(NNC(=O)c1ccccn1)c1ccc(OC(F)F)cc1 | i | -11.8% | 1.8% | 31.6µM* | i | ?
CN(C)CCNC(=O)CCCN1C(=O)c2cccnc2Oc2ccc(Cl)cc21 | i | -0.5% | / | 6.3% | i | /
Cc1ccc(OCCn2cnc3cc([N+](=O)[O-])ccc3c2=O)cc1 | i | -0.2% | -0.5% | 10µM* | i | 7.4%
O=C(c1cc(COc2ccc(F)cc2Cl)on1)N1CCSCC1 | i | 1.6% | 0.5% | ? | i | 7.3%
C=CCOc1c(CNc2cccc(C(=O)O)c2)cccc1OCC | i | 31.6µM* | -10.1% | ? | i | 3.4%
O=C(O)CCc1ccc(-c2ccccc2)n1CC(=O)Nc1ccccc1C(F)(F)F | i | -9.5% | / | 24.5% | i | /
CCC(Sc1nc2nccnc2c(=O)n1Cc1ccc(Cl)cc1)C(=O)NC1CCCCC1 (stereo not drawn) | i | -3.9% | / | 23.1% | i | /
CC(=O)Nc1ccccc1-c1nc2ccccc2n(C(C)C(=O)Nc2ccccc2C(F)(F)F)c1=O (stereo not drawn) | i | -3.8% | / | -1.6% | i | /
COCCNC(=O)c1ccc(CSCc2cccc(Cl)c2)o1 | i | 0.3% | -0.4% | ? | i | -10.1%
OC1(Cc2ccccc2)CCN(c2ncnc3sccc23)CC1 | / | / | / | / | i | /
Cc1ccc2c(=O)cc(CSCC(=O)Nc3nnc(C)s3)[nH]c2c1 | i | -5.7% | / | -18.8% | i | /
